# Screens deposited in PubChem by several laboratories.
# Only some compounds are listed: those with a hit (about 3.6% of all), similar ones and a draw of the others.
# HSP90 refold inh – HSP90 refolding inhibition in rabbit reticulocyte lysate | luciferase refolding luminescence, 3 h | inhibition, % at 5.6 µM | hit rate 0.91% among 290,000 | AID 1789;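 active = inhibition above the screen-wide mean plus 3 SD, computed separately per campaign, cut at about 16% in these data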;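 note: 0% = DMSO wells and 100% = 60 µM geldanamycin wells; inhibitors lower the luminescence because luciferase stays unfolded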
# CF NFkB inh – inhibitors of cystic fibrosis induced NF-kB | KKLEB NF-kB-GFP reporter, PAF-induced, GFP fluorescence overnight | inhibition, % at 5 µM | hit rate 0.86% among 360,000 | AID 588850;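 active = at least 50% inhibition at 5 µM, scaled per plate between neutral and stimulator controls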;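 note: PAF is a Pseudomonas aeruginosa culture filtrate used as stimulus; plate controls were PAF-stimulated DMSO wells for no effect and unstimulated DMSO wells for full effect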
# Mdm2 MdmX PPI – inhibitors of human Mdm2/MdmX interaction; inhibition, % at 8 µM; SaOS-2 split-luciferase Mdm2/MdmX complementation, luminescence; O15151+Q00987; hit rate 3% among 330,000;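 active = inhibition of at least 50% at 8 µM in the primary screen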
# Target sequence (O15151 whole entry, looked up): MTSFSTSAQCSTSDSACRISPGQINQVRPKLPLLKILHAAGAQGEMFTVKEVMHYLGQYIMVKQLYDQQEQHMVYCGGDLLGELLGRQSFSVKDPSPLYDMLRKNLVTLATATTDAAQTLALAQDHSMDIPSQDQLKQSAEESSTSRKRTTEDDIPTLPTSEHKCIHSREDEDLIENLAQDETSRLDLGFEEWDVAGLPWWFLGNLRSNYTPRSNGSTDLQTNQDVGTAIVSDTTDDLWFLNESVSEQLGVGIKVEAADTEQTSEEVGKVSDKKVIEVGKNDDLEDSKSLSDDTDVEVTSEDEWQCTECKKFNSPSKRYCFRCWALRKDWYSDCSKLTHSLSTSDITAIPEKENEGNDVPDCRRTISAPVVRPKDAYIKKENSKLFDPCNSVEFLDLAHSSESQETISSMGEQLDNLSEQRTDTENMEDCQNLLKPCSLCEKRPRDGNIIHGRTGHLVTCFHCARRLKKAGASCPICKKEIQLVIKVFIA
# Target sequence (Q00987 whole entry, looked up): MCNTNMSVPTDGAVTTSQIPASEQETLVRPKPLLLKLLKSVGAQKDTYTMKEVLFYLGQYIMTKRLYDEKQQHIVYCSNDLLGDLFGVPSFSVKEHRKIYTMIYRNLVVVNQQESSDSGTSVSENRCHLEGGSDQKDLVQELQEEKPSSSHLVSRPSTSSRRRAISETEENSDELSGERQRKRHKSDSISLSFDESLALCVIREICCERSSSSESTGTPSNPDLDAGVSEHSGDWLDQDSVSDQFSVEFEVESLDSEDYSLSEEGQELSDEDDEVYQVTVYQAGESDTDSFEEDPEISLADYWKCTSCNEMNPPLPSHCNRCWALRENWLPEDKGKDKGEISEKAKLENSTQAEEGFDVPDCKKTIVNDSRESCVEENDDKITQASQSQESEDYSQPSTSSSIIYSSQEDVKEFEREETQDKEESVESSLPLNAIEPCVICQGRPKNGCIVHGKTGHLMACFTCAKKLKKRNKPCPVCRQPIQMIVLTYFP
# LGR2 antag – Drosophila LGR2 receptor signaling inhibition | HEK293 LGR2, CRE-luciferase, bursicon-stimulated, 4 h | inhibition, % at 9.99 µM | hit rate 0.35% among 380,000 | AID 720647;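 active = drop in luminescence signal, shown as inhibition above about 50% in the replicate tests, limit read from the data, passing the limit was not always enough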;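 note: agonist challenge used bursicon conditioned medium at about half maximal strength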
# Peg3 promoter – reduces Peg3 promoter-driven luciferase expression in HeLa; inhibition, % at 20 µM; HeLa PEG-Prom luciferase reporter, luminescence, overnight; hit rate 1.7% among 360,000;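 active = inhibition of at least 50% at 20 µM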
# KKLEB cytotox – counter-screen for CF NF-kB inhibitors: cytotoxicity; KKLEB CF airway cells viability, ATPlite luminescence, overnight; active compounds read low; cells stimulated with P. aeruginosa culture filtrate; activity change (cytotoxicity), % at 5 µM; hit rate 0.36% among 360,000;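 active = corrected activity change at or below -50% at 5 µM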
# HSP90 inh confirm – HSP90 inhibition, confirmation assay | shares compounds with HSP90 refold inh | rabbit reticulocyte lysate, luciferase refolding luminescence, 3 h | inhibition, % at 5.9 µM | hit rate 64% among 2,300 | AID 1846; in the data active = inhibition above about 18%;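 note: 0% = vehicle wells and 100% = reference inhibitor wells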
# FLuc counter – counter-screen for HSP90 inhibitors: inhibitors of firefly luciferase; AID 1847; hit rate 48% among 2,300; shares compounds with HSP90 refold inh; purified native firefly luciferase, luminescence; inhibition, % at 5.9 µM;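 active = inhibition above the mean inhibition of all tested sample wells plus 3 SD, cut at about 10% in these data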;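 note: 0% = DMSO with luciferase and 100% = wells lacking luciferase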
# Numbers without * were called inactive; . = no result given.
SMILES,HSP90 refold inh,CF NFkB inh,Mdm2 MdmX PPI,LGR2 antag,Peg3 promoter,KKLEB cytotox,HSP90 inh confirm,FLuc counter
COCC(=O)N(C)C[C@H]1Oc2cc(C#CCN(C)C)ccc2S(=O)(=O)N([C@@H](C)CO)C[C@@H]1C,.,.,.,7,.,.,.,.
COc1cccc(-c2ccc3c(c2)[C@@H]2[C@@H](CCN2C(=O)C2CCCCC2)[C@@H](CO)N3)c1,.,.,.,16,.,.,.,.
Cc1cc(C(=O)CSc2nc3ccccc3o2)c(C)n1CC1CCCO1 (configuration not stated),35*,4,25,.,-237,-13,42*,46*
Cc1cc(C(=O)Nc2ccc3c(c2)OCCO3)ccc1[N+](=O)[O-],28*,-6,-91,59*,-45,4,59*,51*
COc1ccc(S(=O)(=O)N[C@H]2C=C[C@@H](CC(=O)N3CCc4ccccc4C3)O[C@@H]2CO)cc1,.,.,.,1,.,.,.,.
CC1CCN(C(=O)c2cc(-c3ccc4c(c3)OCO4)on2)CC1,20*,21,-131,-16,-287,-8,39*,28*
CC/C(=N\Nc1nncc2ccccc12)c1ccc(F)cc1,17*,-33,6,-32,-310,7,-5,-25
COc1cccc(C(=O)Nc2ccccc2)c1,0,-2,-16,.,-179,0,.,.
Cn1c(=O)[nH]c(=O)c2c1nc(N1CCCCC1)n2C/C=N/Nc1ccc(C(=O)O)cc1,41*,-7,2,11,18,2,29*,36*
CCOC(=O)c1c(S(=O)(=O)N2CCCC(C(=O)Nc3cccc(C)n3)C2)c(C)n(C)c1C (configuration not stated),21*,-18,8,-12,10,9,3,-3
Cc1ccc(-c2ccc(CN3C(C)C(=O)N(Cc4cn(Cc5ccco5)nn4)CCS3(=O)=O)cc2)c(C)c1 (configuration not stated),.,48,.,5,10,2,.,.
C[C@@H]1CN([C@H](C)CO)C(=O)c2cccc(NC(=O)c3ccc(-c4nccs4)cc3)c2O[C@H]1CN(C)S(=O)(=O)c1ccc(F)cc1,.,.,.,7,.,.,.,.
C=CC[C@@H](CC(=O)N(CCO)Cc1ccccc1)C(=O)N[C@H](COC(=O)[C@@H](CC=C)Cc1ccc(F)cc1)c1ccccc1,.,10,44,7,28,-16,.,.
C[C@@H]1CN([C@@H](C)CO)S(=O)(=O)c2ccc(C#CC(C)(C)O)cc2O[C@H]1CN(C)C(=O)C1CC1,.,.,.,6,.,.,.,.
CN(C)C(CNC(=O)C1CCN(S(=O)(=O)c2cccc(C(F)(F)F)c2)CC1)c1ccccc1 (configuration not stated),40*,-7,12,-4,1,-1,-4,-13
Cc1ccc(C(=O)Nc2ccc(N3CCN(C)CC3)cc2)cc1C,22*,5,-28,9,-71,-5,29*,23*
COc1ccccc1/C=C1\SC(=S)N(CCC(=O)N2CCN(C)CC2)C1=O,2,-12,15,-6,7,0,.,.
O=C(Nc1nc2ccccc2s1)c1ccc(OCC2CCCO2)cc1 (configuration not stated),19*,-13,-42,43,-33,-5,39*,33*
CCN1C(=O)/C(=C/c2nc3ccccc3c(=O)[nH]2)c2ccccc21,-4,7,.,.,30,-14,.,.
O=C(N[C@H]1CC[C@H](CCNS(=O)(=O)Cc2ccccc2)O[C@H]1CO)c1ccc2c(c1)OCO2,.,.,.,5,.,.,.,.
Cc1cccc(Nc2nc(-c3ccc4c(c3)OCCO4)cs2)c1,47*,0,-61,.,-245,8,-2,-27
CCCNC(=O)C[C@H]1C[C@H]2c3cc(NC(=O)C4CCOCC4)ccc3O[C@H]2[C@@H](CO)O1,.,.,.,1,.,.,.,.
Fc1cccc(Cl)c1C1Nc2cccc3cccc(c23)N1,19*,-42,32,-2,12,17,-2,-5
C[C@@H](NC(=O)C[C@@H]1C=C[C@@H](NS(=O)(=O)c2cccc(F)c2)[C@H](CO)O1)c1ccccc1,.,.,.,-1,.,.,.,.
CN1c2ccc(-c3cccc(C#N)c3)cc2[C@H]2[C@H](CCN2C(=O)C2CCC2)[C@@H]1CO,.,.,.,7,.,.,.,.
SMILES,HSP90 refold inh,CF NFkB inh,Mdm2 MdmX PPI,LGR2 antag,Peg3 promoter,KKLEB cytotox,HSP90 inh confirm,FLuc counter
O=C(CNC(=O)c1ccc(Cl)cc1)OCC(=O)N1CCCC1,19*,3,-4,12,10,1,-4,-8
CC(C)CN1C(=O)NC(NC(=O)c2ccco2)(C(F)(F)F)C1=O (configuration not stated),27*,-11,10,.,2,8,1,-10
CCCSc1nc(SCC(=O)NCc2ccccc2)c2c3c(sc2n1)COC(C)(CC)C3 (configuration not stated),28*,20,23,.,19,-20,5,-3
O=C(O)C[C@H]1C[C@H]2c3cc(NC(=O)NC4CCCCC4)ccc3O[C@H]2[C@@H](CO)O1,.,.,.,7,.,.,.,.
C=CCN=c1scc(-c2ccco2)n1/N=C/c1ccc(O)c(O)c1O,17*,23,10,-18,-103,-7,25*,-22
CCOc1cc(/C=N\NC(=O)c2ccc(NC(=O)C(C)(C)C)cc2)ccc1OC(=O)c1ccc(C)cc1,0,26,34,.,27,-18,.,.
COc1ccc(-c2cc(C(=O)N3CCOCC3)no2)cc1,37*,4,10,53*,-44,4,50*,32*
CC(C)CC#Cc1ccc2c(c1)O[C@@H](CN(C)C(=O)c1cccnc1)[C@@H](C)CN([C@H](C)CO)S2(=O)=O,.,.,.,-6,.,.,.,.
CN(C)C(=O)c1cccc(-c2ccc3c(c2)[C@H]2[C@H](CCN2C(=O)C2CCCCC2)[C@@H](CO)N3)c1,.,.,.,-10,.,.,.,.
C[C@H](CO)N1C[C@H](C)[C@@H](CN(C)C(=O)Nc2ccc3c(c2)OCO3)Oc2c(NC(=O)C3CCOCC3)cccc2C1=O,.,.,.,26,.,.,.,.
Cc1nnsc1S(=O)c1ccc(F)cc1 (configuration not stated),24*,-11,-2,5,6,10,-6,-11
CCOC(=O)N1N=C(c2ccc(OC)cc2)CC1(O)C(F)(F)F (configuration not stated),22*,0,-24,-15,-184,-5,39*,26*
Cc1cc2ncc(-c3cccs3)nc2cc1C,35*,-18,-86,71*,-31,-34,61*,59*
CN=Cc1sc2ccccc2c1O,34*,2,3,-61,-4,2,-1,-9
COC(=O)C1CCN(C(=O)c2ccc3nc(-c4cccc(OC)c4)oc3c2)CC1,51*,-7,-61,-36,-143,1,63*,-10
C[C@H](CO)N1C[C@H](C)[C@@H](CN(C)Cc2ccc3c(c2)OCO3)OCCCC[C@H](C)Oc2ccc(NC(=O)C3CCCCC3)cc2C1=O,.,.,.,-23,.,.,.,.
S=C(NCCc1ccccn1)NC1CCCCC1,23*,1,-29,-5,-103,7,1,-11
NCC[C@@H]1CC[C@H](NC(=O)NC2CCCCC2)[C@H](CO)O1,.,.,.,-25,.,.,.,.
